Inconclusive results are not listed. A number with no mark means an inactive call. The source made the active and inactive calls. The call rests on the fitted dose curve; in most records, active means well fitted inhibition curve with a large enough effect; inconclusive means small, poorly fitted or top-dose-only effect; inactive means no such curve, though single readings can be large or run the other way.
molecular target: Aldehyde dehydrogenase 1A1 (Homo sapiens) (UniProt P00352); assay: qHTS for Inhibitors of the Aldehyde Dehydrogenase Family (ALDH1A1) Confirmatory screens (AID 2061316); conditions: ALDH inhibition qHTS; series mostly up to 47.3 µM; activity change, negative = inhibition: at the top concentration; further: nearly all actives have a fitted effect of over 65% in size
On the % scale 0 is the no-effect control and ±100 the full control effect; potency means the concentration at half of the fitted maximal effect.

Question: How did the Potency turn out when CC(=O)Nc1ncc(S(=O)(=O)Nc2cnccc2C(=O)Nc2nc(-c3ccccc3)cs2)s1 was run?
Answer: 20.1 µM (active)

Question: c1ccc(CNc2ccc(N3CCOCC3)cc2)cc1 was tested. Which Potency did it give?
Answer: 7.98 µM (active)

Question: CN1CCN(c2cccc(Nc3nn4c(=O)c5ccc(N(C)C)cc5nc4s3)c2)CC1 was tested. Which Potency did it give?
Answer: 11.3 µM (active)

Question: For Cc1cc(-c2nnc3n2CCCCC3)c(C)n1-c1ccc([N+](=O)[O-])cc1, which Potency is on record?
Answer: 10.1 µM (active)

Question: Which Potency does the source give for CC(C)(C)OC(=O)N1CCN(c2ccc(NCc3ccc(-c4ccc(C#N)cc4)nc3)cc2)CC1 here?
Answer: 15.9 µM (active)

Question: How did the Potency turn out when N#Cc1c(-c2ccc(F)c(Br)c2)no[n+]1[O-] was run?
Answer: 20.1 µM (active)

Question: With Cc1ccc(NS(=O)(=O)c2cc3c(cc2N[C@@H](C)CO)NC(=O)CC3)cc1Cl as the compound, how does the “activity change, negative = inhibition” value read?
Answer: -6.56%

Question: For Cc1ccc2nc3sc(C(=O)N4CCN(C5CCN(C)CC5)CC4)cc3cc2c1, which Potency is on record?
Answer: 12.7 µM (active)

Question: With O=C(NCC#CCSc1nnc(-c2cccc3ccccc23)o1)c1cccs1 as the compound, how does the Potency read?
Answer: 8.96 µM (active)

Question: O=C1CCCC2=C1C(c1ccccc1)N=C(Nc1nc3ccccc3o1)N2 (stereo not drawn) was tested. Which “activity change, negative = inhibition” value did it give?
Answer: -0.582%

Question: How did the “activity change, negative = inhibition” value turn out when COc1ccc(S(=O)(=O)Nc2cc(OC)cc3cccnc23)cc1 was run?
Answer: 2.65%

Question: With CC(O)c1ccc(-c2ccc3ncnc(N4CCOCC4)c3c2)o1 (stereo not drawn) as the compound, how does the Potency read?
Answer: 11.3 µM (active)

Question: With N#Cc1c(-c2cccc([N+](=O)[O-])c2)no[n+]1[O-] as the compound, how does the Potency read?
Answer: 12.7 µM (active)

From PubChem BioAssay (NCATS)
